The record followed here is PubChem BioAssay (NCATS).

Molecules are shown by their SMILES. A number with no mark means an inactive call. Inconclusive results are not listed. Activity calls are given as the source filed them. Unless noted, calls follow the shape of the dose curve; as a rule, active = well fitted curve in the direction sought with a large enough effect; inconclusive = small, poorly fitted or top-dose-only effect, or another doubt; inactive = no such curve, though single readings can be large; an effect the other way counts as inactive or inconclusive.

A short description of assay [1]: Cellular Toxicity (caspase-3) Renal Proximal Tubule (AID 667).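 Also: cells exposed to compound for 16 hours at 37 °C before detection; 0% = DMSO basal and 100% = 10 µM staurosporine.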 To be noted: Potency: caspase-3 activation. The gist of the method: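 Freshly isolated primary rat kidney proximal tubule cells, 1000/well, treated 16 hr at 37 °C, then Caspase-Glo 3/7 luminescence after 1 hr. Normalized to DMSO and 10 uM staurosporine; AC50 from Hill fit.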
The target of assay [2] is Cytochrome P450 3A4 (Homo sapiens) (UniProt P08684). The assay can be described thus: qHTS Assay for Activators of Cytochrome P450 3A4 (AID 885). Also: nearly all actives have a fitted effect of over 65% in size. In short, it runs like this: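 Human CYP3A4 dealkylates Luciferin-PPXE to luciferin, which luciferase detection converts to light. Substrate was at its KM (25uM), buffer 200mM KPO4, reaction 60 min at RT.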
Sequence of Cytochrome P450 3A4 (Homo sapiens) (P08684 whole entry, looked up): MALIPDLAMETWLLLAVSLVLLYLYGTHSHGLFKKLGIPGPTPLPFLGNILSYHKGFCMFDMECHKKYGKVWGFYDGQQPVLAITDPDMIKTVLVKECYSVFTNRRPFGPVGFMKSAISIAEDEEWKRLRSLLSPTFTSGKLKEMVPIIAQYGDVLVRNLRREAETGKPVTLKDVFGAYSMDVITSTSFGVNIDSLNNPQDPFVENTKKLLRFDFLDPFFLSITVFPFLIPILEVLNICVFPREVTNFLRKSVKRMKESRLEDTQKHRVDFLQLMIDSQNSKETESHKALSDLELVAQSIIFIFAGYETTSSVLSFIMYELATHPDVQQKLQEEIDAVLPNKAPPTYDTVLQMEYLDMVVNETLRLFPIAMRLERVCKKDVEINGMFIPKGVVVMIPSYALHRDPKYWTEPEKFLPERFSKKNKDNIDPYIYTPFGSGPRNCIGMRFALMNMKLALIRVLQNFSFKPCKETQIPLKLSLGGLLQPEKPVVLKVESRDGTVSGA
Assay [3] can be described thus: Confirmation and Secondary Assay for Modulators of Hemoglobin Beta Chain Splicing at IVS2 654 locus (AID 910). Also: % of control where 0% means no effect. In short, it runs like this: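 HeLa cells stably carrying EGFP interrupted by mutant beta-globin IVS2-654 intron (CMV-driven) were treated with compound for 2 days at 37C; corrected splicing was scored as total peak GFP intensity per well (488 nm excitation, 500-520 nm emission).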

Assay [4] can be described thus: Cell Viability - LYMP2-001 (AID 921).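 Also: series mostly up to about 92 µM; 0% = DMSO only and full inhibition = tetraoctylammonium bromide control wells; nearly all actives have a fitted effect of over 70% in size.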 The gist of the method: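 Human lymphoblastoid LYMP2-001 cells, 2500 per well, in complete medium, treated 24 h at 37 C. Viability from cellular ATP by CellTiter-Glo luminescence; AC50 from Hill-equation fits of qHTS concentration-response.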
The nature of assay [5]: Confirmation and Secondary Assay for Modulators of Hemoglobin Beta Chain Splicing at IVS2 705 locus (AID 930).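 Also: GFP fluorescence per well restored by corrected splicing of the IVS2-705 intron in EGFP.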 Also: potency is read from the fitted curve at half-maximal effect.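 As to activation: HeLa cells stably expressing the EGFP-705 splicing reporter; series mostly up to about 46 µM; % of control where 0% means no effect.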 The gist of the method:
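HeLa cells stably carrying EGFP interrupted by mutant beta-globin intron 2 (IVS2-705) treated 2 days at 37C with compound; 500 nM antisense PNA as control. Correct splicing read as total peak GFP intensity per well by laser-scanning cytometry.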

A short description of assay [6]: Cell Viability - LYMP1-002 - Assay at 16 hr (AID 948).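 Also: 0% = DMSO alone and full effect = 92 µM tetraoctylammonium bromide.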 The gist of the method: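 LYMP1-002 human lymphoblastoid cells, 2500/well, were treated with compounds for 16 hr at 37 C in complete medium. Viability was read as intracellular ATP by CellTiter-Glo luminescence, and AC50 was derived from a Hill fit to concentration-response data.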
Assay [7] can be described thus: MultiTox-Fluor Cytotoxicity Assay - LYMP1-002 - Dead Cells (AID 960). Also: nearly all actives have a fitted effect of over 60% in size. Also: potency is read from the fitted curve at half-maximal effect. In short, it runs like this:
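Readout: fluorescence at 485/520 from cell-impermeant bis-AAF-R110 cleaved by proteases leaking from damaged cells. LYMP1-002 lymphoblastoid line, 16 hr compound treatment at 37 C, concentration-response in qHTS format; Hill-equation AC50 values.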

The nature of assay [8]: MultiTox-Fluor Cytotoxicity Assay - LYMP1-003 - Dead Cells (AID 961).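 Also: 0% = DMSO and 100% = tetraoctylammonium bromide; nearly all actives have a fitted effect of over 70% in size.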 The gist of the method:
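LYMP1-003 human lymphoblastoid cells (2500/well) exposed to compound 16 h at 37 C in complete medium; dead-cell protease read with bis-AAF-R110 fluorescence (Ex/Em 485/520) after 60 min at room temperature. Normalized to DMSO and 15 uM tetraoctylammonium bromide; AC50 from Hill fit.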

The target in assay [9] is Cytochrome P450 2D6 (Homo sapiens) (UniProt P10635). The assay can be described thus: qHTS Assay for Inhibitors and Substrates of Cytochrome P450 2D6 (AID 891). Also: nearly all actives have a fitted effect of over 60% in size. Also: potency is read from the fitted curve at half-maximal effect. The gist of the method: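 Luminescent read-out of luciferin formed by 5 nM human CYP2D6 demethylating 30 uM Luciferin-ME EGE (Km level) over 60 min at room temperature after NADPH regeneration addition. Data normalized to full inhibition by 1.43 uM quinidine.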
Sequence of Cytochrome P450 2D6 (Homo sapiens) (P10635 whole entry, looked up): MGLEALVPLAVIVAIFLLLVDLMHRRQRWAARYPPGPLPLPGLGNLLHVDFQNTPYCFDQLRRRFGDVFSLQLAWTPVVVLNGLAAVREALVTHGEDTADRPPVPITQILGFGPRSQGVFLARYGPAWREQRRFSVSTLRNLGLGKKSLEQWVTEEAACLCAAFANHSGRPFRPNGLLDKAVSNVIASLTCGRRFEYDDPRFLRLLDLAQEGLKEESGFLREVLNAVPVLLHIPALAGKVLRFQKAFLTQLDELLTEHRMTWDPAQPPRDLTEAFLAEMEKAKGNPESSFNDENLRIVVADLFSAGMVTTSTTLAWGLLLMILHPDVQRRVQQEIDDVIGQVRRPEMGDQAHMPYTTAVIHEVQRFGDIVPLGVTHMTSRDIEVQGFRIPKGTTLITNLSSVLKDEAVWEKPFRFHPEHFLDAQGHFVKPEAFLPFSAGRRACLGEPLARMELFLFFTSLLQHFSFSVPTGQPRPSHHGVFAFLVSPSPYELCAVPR
(Quantitative high-throughput screening tests each substance at several concentrations.)

Assay [10] deals with Cytochrome P450 2C19 (Homo sapiens) (UniProt P33261). Kind of assay: qHTS Assay for Inhibitors and Substrates of Cytochrome P450 2C19 (AID 899). Also: nearly all actives have a fitted effect of over 60% in size. Also: potency is read from the fitted curve at half-maximal effect. In short, it runs like this: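 In 50mM KPO4, the reaction held 5nM enzyme and KM-level (10uM) Luciferin-H EGE; it ran 60 min at 37C after NADPH regeneration and a 10 min compound preincubation. Luminescence values were scaled to 57uM ketoconazole as complete inhibition.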
Sequence of Cytochrome P450 2C19 (Homo sapiens) (P33261 whole entry, looked up): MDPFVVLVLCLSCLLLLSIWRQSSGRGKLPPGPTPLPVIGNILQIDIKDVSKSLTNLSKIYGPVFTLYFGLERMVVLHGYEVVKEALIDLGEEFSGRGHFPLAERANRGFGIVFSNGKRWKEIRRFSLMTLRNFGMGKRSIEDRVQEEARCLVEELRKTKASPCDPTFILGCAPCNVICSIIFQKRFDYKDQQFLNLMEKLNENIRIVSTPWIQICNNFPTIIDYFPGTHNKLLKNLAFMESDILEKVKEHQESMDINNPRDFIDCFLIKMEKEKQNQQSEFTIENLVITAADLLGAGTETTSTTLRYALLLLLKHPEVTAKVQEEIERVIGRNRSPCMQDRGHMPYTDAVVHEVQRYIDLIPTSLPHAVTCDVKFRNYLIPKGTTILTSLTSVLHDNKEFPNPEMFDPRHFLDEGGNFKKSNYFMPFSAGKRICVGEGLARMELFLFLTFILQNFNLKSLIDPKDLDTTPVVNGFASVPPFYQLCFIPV

Assay [11] can be described thus: MultiTox-Fluor Cytotoxicity Assay - LYMP1-001 - Live Cells (AID 947).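 Also: 0% = DMSO only and full inhibition = tetraoctylammonium bromide control.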
Assay [12] concerns the target Guanine nucleotide-binding protein G(i) subunit alpha-1 (Homo sapiens) (UniProt P63096). Kind of assay: qHTS Assay for Inhibitors of RGS12 GoLoco Motif Activity (Green Fluorophore) (AID 879).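 Also: 0% = labeled peptide with Gαi1 and full inhibition = labeled peptide alone without protein; negative values mean loss of peptide binding seen as reduced polarization.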 In short, it runs like this:
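A drop in FITC polarization marked displacement of the FITC-tagged RGS12 GoLoco peptide (10 nM) from Gαi1 (50 nM). Compounds were incubated 10 min at room temperature in Tris pH 7.5 buffer containing 150 mM NaCl, 0.1 mM GDP and 0.05% NP40; unlabeled peptide titration served as control.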

In assay [13] the target is Pyruvate kinase PKM (Homo sapiens) (UniProt P14618). Kind of assay: qHTS Assay for Activators of Human Muscle Pyruvate Kinase (AID 954; active = well fitted curve in the direction sought with a large enough effect, not every such curve was filed as active;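 also: 0% = uninhibited enzyme and -100% = no enzyme or full thiadiazolimine inhibition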). In short, it runs like this:
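Compound pinned into substrate mix (0.5 mM PEP, 0.1 mM ADP), then 0.1 nM PKM2 added; 1 h, RT. Stop/detection luciferase reagent added, luminescence read. Normalized to no-inhibition and no-enzyme or reference-inhibitor controls.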

The nature of assay [14]: qHTS Assay for Identification of Small Molecule Antagonists for NFkB Signaling Pathway (AID 895; active = well fitted inhibition curve with a large enough effect in the signal ratio, with a control signal flat, not every such curve was filed as active; the % refers to the signal ratio; also: potency is read from the fitted curve at half-maximal effect). The gist of the method:
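NFkB-bla ME-180 cervical carcinoma cells with beta-lactamase reporter under NFkB response element; compounds added, then TNF alpha at 10 pM final (EC50), 5 h at 37 C. LiveBLAzer substrate 2 h, room temperature; emission 460/530 nm at 405 nm excitation.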

The nature of assay [15]: qHTS Assay for Identification of Small Molecule Agonists for Thrombopoietin (TPO) Signaling Pathway (AID 917). Also: % is scaled to controls: 0 for no effect and ±100 for the full control effect. The gist of the method:
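Stimulation at the TPO EC50 (26 pM final) was used to detect activators. Ba/F3 mouse cells bearing human TPO receptor and a luciferase reporter under the Glycoprotein IIb promoter were exposed to compounds for 24 hrs at 37 C.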

In assay [16] the target is Muscarinic acetylcholine receptor M1 (Rattus norvegicus) (UniProt P08482). Kind of assay: qHTS Assay for Antagonists of Acetylcholine Muscarinic M1 Receptor: Kinetic Measurement of Intracellular Calcium Response (AID 943).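 Also: Fluo-4 calcium signal as peak divided by basal fluorescence over 4 min; series mostly up to about 35 µM; nearly all actives have a fitted effect of over 75% in size.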 The gist of the method:
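Read-out: peak over basal Fluo-4 fluorescence, kinetic at 1 Hz for 4 min after EC80 carbachol (100 nM final). Rat M1-CHO cells, dye loaded 1 h at 37C, compound added 10 min before agonist.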

Assay [17] has as its target Pyruvate kinase (Leishmania mexicana) (UniProt Q27686). The assay can be described thus: qHTS Validation Assay for Inhibitors of Leishmania Mexicana Pyruvate Kinase (AID 945).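 Also: 0% = DMSO only neutral control wells.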 The gist of the method: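 Eight-point qHTS titrations in triplicate, data normalized to DMSO neutral control. Reaction: 0.2 nM LmPYK E451W mutant, 0.5 mM PEP, 0.1 mM ADP, 7 mM MgCl2, pH 7.2, one hour at room temperature; luminescent ATP detection.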

Assay [18] concerns the target Cytochrome P450 2C9 (Homo sapiens) (UniProt P11712). The assay can be described thus: qHTS Assay for Inhibitors and Substrates of Cytochrome P450 2C9 (AID 883). Also: % is scaled to controls: 0 for no effect and ±100 for the full control effect; nearly all actives have a fitted effect of over 60% in size. The gist of the method:
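CYP2C9 deoxyluciferin hydroxylation, 37C, 60 min with NADPH regeneration; 10nM enzyme, 100uM Luciferin-H (KM). Glo detection reagent stopped reaction; luminescence normalized to sulphaphenazole (57uM) full inhibition.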

Assay [19] is described as follows: qHTS Assay for Identification of Small Molecule Agonists for Hypoxia Response Element Signaling Pathway (AID 914; active = well fitted activation curve with a large enough effect in the signal ratio, with a control signal flat, not every such curve was filed as active; the % refers to the signal ratio; also: % of control where 0% means no effect). To be noted: ME-180 (cervical carcinoma) HRE-bla reporter, beta-lactamase ratio, CoCl2, 17 h; active compounds read high. The gist of the method:
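HRE-bla ME-180 cells with beta-lactamase reporter under hypoxia response element, compounds with EC50 CoCl2 for 17 hours at 37 C. CCF4 substrate, 460nm/530nm emission ratio gave %Activity; AC50 from titration series.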

Sequence of Guanine nucleotide-binding protein G(i) subunit alpha-1 (Homo sapiens) (P63096 whole entry, looked up): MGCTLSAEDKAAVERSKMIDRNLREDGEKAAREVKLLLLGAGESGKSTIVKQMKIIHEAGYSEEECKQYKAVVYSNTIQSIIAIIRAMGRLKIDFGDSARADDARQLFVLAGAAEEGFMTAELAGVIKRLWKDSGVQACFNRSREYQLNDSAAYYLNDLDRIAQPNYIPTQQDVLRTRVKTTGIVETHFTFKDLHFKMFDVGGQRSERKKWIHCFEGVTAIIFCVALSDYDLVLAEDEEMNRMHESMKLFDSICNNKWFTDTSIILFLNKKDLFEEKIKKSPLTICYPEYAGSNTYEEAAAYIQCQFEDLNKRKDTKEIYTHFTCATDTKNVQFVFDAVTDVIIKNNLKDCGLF
Sequence of Pyruvate kinase (Leishmania mexicana) (Q27686 2-499 E452W): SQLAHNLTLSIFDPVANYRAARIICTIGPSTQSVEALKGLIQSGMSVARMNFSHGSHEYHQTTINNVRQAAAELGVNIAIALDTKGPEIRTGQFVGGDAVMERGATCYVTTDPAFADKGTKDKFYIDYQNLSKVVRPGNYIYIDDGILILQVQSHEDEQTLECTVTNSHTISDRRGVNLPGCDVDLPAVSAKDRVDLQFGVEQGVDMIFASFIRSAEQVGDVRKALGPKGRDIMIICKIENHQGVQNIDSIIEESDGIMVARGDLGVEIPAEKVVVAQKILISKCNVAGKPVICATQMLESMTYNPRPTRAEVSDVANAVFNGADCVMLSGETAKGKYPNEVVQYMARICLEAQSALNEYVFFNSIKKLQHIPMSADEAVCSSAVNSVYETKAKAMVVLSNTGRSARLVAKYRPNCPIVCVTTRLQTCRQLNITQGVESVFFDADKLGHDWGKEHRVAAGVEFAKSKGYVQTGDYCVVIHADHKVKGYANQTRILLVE
Sequence of Pyruvate kinase PKM (Homo sapiens) (P14618 whole entry, looked up): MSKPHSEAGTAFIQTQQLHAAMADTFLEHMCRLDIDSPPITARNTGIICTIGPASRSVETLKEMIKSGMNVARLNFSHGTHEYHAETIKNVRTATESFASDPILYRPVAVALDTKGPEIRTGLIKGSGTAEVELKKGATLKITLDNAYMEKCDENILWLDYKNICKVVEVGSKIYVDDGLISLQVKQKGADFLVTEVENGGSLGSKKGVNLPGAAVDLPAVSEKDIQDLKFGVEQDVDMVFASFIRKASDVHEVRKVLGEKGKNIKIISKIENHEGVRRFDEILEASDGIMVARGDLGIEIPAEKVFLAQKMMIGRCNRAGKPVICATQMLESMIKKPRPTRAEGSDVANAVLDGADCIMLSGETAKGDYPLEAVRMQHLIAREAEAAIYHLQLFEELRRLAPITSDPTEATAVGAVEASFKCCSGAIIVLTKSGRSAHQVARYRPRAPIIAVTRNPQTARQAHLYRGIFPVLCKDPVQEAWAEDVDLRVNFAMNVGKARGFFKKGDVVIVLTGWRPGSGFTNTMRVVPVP
Sequence of Cytochrome P450 2C9 (Homo sapiens) (P11712 whole entry, looked up): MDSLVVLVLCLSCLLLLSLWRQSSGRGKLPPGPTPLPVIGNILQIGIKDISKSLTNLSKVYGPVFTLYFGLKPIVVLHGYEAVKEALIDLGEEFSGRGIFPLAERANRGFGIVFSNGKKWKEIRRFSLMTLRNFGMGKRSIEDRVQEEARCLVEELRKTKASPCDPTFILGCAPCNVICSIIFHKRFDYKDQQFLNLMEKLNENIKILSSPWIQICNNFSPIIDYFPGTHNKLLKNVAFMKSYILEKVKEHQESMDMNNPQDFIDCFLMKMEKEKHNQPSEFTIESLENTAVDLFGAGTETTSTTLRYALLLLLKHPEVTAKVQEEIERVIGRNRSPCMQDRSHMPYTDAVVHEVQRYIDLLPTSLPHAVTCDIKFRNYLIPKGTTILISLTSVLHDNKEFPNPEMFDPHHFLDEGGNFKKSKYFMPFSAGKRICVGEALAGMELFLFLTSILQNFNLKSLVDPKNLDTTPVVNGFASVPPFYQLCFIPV
Sequence of Muscarinic acetylcholine receptor M1 (Rattus norvegicus) (P08482 whole entry, looked up): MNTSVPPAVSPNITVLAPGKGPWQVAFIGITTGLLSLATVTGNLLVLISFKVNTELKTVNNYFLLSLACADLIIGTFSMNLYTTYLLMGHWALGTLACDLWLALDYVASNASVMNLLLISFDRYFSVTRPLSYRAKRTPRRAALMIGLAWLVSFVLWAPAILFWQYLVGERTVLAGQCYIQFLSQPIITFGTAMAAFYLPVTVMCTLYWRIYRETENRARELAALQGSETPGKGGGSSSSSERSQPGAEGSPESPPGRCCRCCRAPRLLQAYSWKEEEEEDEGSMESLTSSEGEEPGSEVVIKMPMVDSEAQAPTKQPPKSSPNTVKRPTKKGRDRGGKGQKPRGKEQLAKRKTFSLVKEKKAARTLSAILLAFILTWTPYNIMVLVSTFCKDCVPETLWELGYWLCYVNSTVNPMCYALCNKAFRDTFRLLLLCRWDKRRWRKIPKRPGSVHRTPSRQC

For the molecule `CC1=NN(c2ccccc2)C(=O)C1`, the Potency entry in assay [1], in assay [3], in [4], in assay [5], in assay [6] and in assay [7] was “inactive” throughout. The molecule was classed as inactive in [2] and in [8].

Consider `CC1=CC(=O)c2ccccc2C1=O`, for which the result in assay [2] was inactive. Moreover, the Potency in assay [9] was 7.94 µM (active); in assay [10], 2.51 µM (active). The Potency entry in assay [3] and in assay [5] was “inactive” each time.

On to `O=c1oc2c(O)c(O)cc3c(=O)oc4c(O)c(O)cc1c4c23`, for which the Potency entry in assay [9] and in assay [3] was “inactive” in each case. Further, the Potency in assay [10] was 31.6 µM (active); in assay [5], 10 µM (active).

`Cc1ccnc2c1NC(=O)c1cccnc1N2C1CC1`: the Potency entry in [1], in assay [4], in assay [11], in assay [6] and in assay [7] was “inactive” throughout. The outcome in assay [8] was inactive.

On to `CC(=O)[C@H]1CC[C@H]2[C@@H]3CCC4=CC(=O)CC[C@]4(C)[C@H]3CC[C@]12C`, for which the Potency entry in [1], in assay [4] and in assay [11] was “inactive” each time. Moreover, the result in assay [12] and in [13] was inactive. In addition, the Potency in [7] was 15.8 µM (active).

Regarding `OCc1ccc(-c2nn(Cc3ccccc3)c3ccccc23)o1`, the molecule was classed as inactive in assay [12], in assay [2], in assay [15], in assay [16], in [17] and in assay [13]. Further, the Potency in [14] was 8.91 µM (active).

Regarding `CCOC(=O)c1ccc(OC(=O)CCCCCN=C(N)N)cc1`, the outcome in assay [18] was inactive. Moreover, the Potency in assay [9] is 0.316 µM (active).

For `Cc1cc(NS(=O)(=O)c2ccc(N)cc2)no1`, the Potency result in assay [1], in [3], in [4], in assay [5], in assay [11] and in assay [6] was “inactive” each time. Besides, in [7], the Potency entry was “inactive”. Moreover, in assay [8], the result was inactive.

As to `C[C@]12C=CC(=O)C=C1CC[C@@H]1[C@@H]2C(=O)C[C@@]2(C)[C@H]1CC[C@]2(O)C(=O)CO`, the Potency result in [1], in assay [4], in assay [11], in [6] and in [7] was “inactive” in each case. For the same molecule, in [8], the call was inactive.

As for `N=C(N)c1ccc(OCCCCCOc2ccc(C(=N)N)cc2)cc1`, the Potency result in assay [1], in assay [3], in [5], in [11], in assay [6] and in assay [7] was “inactive” each time. In [19], the activation was 3.68%. Moreover, in assay [8], the result was inactive.

With `NC(=O)c1cccc(N)c1`, the call in [12], in assay [18], in assay [15], in [17] and in [13] was inactive. For the same molecule, the Potency entry in assay [9], in assay [14] and in assay [10] was “inactive” throughout.

Take `O=C(N[C@H](CO)[C@H](O)c1ccc([N+](=O)[O-])cc1)C(Cl)Cl`: the Potency entry in assay [1], in assay [4], in [11], in assay [6] and in [7] was “inactive” throughout. Also, the result in [8] was inactive.

In the case of `COc1cc2ncnc(Nc3cccc(Cl)c3)c2cc1OC`, the molecule was classed as inactive in assay [12], in assay [15], in [17] and in assay [13]. Besides, the Potency in assay [14] is 15.8 µM (active).
